The values that follow come from PubChem BioAssay (NCATS).

SMILES strings stand for the structures. Inconclusive results are not listed. Calls of active or inactive are those of the source. Calls follow the shape of the dose curve; as a rule, active = well fitted cell-killing curve with a large enough effect; inconclusive = small, poorly fitted or top-dose-only effect, or effect the other way; inactive = no such curve, though single readings can be large or run the other way. Starred links: 1 amine or outer side, 2 acyl side, 3 side chain; linkers in the order of their positions; H or OH if unused. Positions of bridges follow the written chain, without caps; N, C: chain ends. Non-standard residues stand in square brackets, D forms with d. Residues, ends and D or L forms follow the SMILES beside them. Chains are numbered I, II in the order given. Actinocin(9to1) = Cc1c2oc3c(C)ccc(C(=O)[*:1])c3nc-2c(C(=O)[*:2])c(N)c1=O; NMeV = CN[CH](C(=O)O)C(C)C; Sar = CNCC(=O)O

Test [1] can be described thus: Quantitative High-Throughput drug screen in 47 multiple myeloma cell lines against the NCATS MIPE library collection: U266_ATCC cell viability assay (AID 1919864). Also: nearly all actives have a fitted effect of over 35% in size. Also: potency is read from the fitted curve at half-maximal effect. In short, it runs like this: (§1)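 qHTS format: cells plated (500/well), pin-dosed with MIPE 4.0 compounds, kept 48 h at 37 °C. Readout was CellTiter-Glo luminescence, median RLU.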
A short description of test [2]: Quantitative High-Throughput drug screen in 47 multiple myeloma cell lines against the NCATS MIPE library collection: XG6_PLB cell viability assay (AID 1919865). Also: nearly all actives have a fitted effect of over 40% in size. Also: potency is read from the fitted curve at half-maximal effect. The gist of the method:
as §1

A short description of test [3]: Quantitative High-Throughput drug screen in 47 multiple myeloma cell lines against the NCATS MIPE library collection: XG1_PLB cell viability assay (AID 1919866). Also: nearly all actives have a fitted effect of over 35% in size. Also: potency is read from the fitted curve at half-maximal effect. The gist of the method:
as §1

Test [4] can be described thus: Quantitative High-Throughput drug screen in 47 multiple myeloma cell lines against the NCATS MIPE library collection: PE2_PLB cell viability assay (AID 1919869). Also: nearly all actives have a fitted effect of over 35% in size. Also: potency is read from the fitted curve at half-maximal effect. In short, it runs like this:
as §1

The nature of test [5]: Quantitative High-Throughput drug screen in 47 multiple myeloma cell lines against the NCATS MIPE library collection: PCM6_Riken cell viability assay (AID 1919870). Also: nearly all actives have a fitted effect of over 30% in size. Also: potency is read from the fitted curve at half-maximal effect. The gist of the method:
as §1

The nature of test [6]: Quantitative High-Throughput drug screen in 47 multiple myeloma cell lines against the NCATS MIPE library collection: OPM2_DSMZ cell viability assay (AID 1919872). Also: nearly all actives have a fitted effect of over 30% in size. Also: potency is read from the fitted curve at half-maximal effect. The gist of the method:
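Inhibition of cell viability is measured here. Each line was plated at 500 cells per well, treated with MIPE 4.0 drugs, kept 48 hours at 37C, then assayed for ATP content by CellTiter-Glo luminescence.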

Test [7] in a line: Quantitative High-Throughput drug screen in 47 multiple myeloma cell lines against the NCATS MIPE library collection: VP6_DJ cell viability assay (AID 1919867). Also: nearly all actives have a fitted effect of over 40% in size. Also: potency is read from the fitted curve at half-maximal effect. The gist of the method: as §1
Test [8] in a line: Quantitative High-Throughput drug screen in 47 multiple myeloma cell lines against the NCATS MIPE library collection: KMS11_JCRBsus cell viability assay (AID 1919873). Also: nearly all actives have a fitted effect of over 50% in size. Also: potency is read from the fitted curve at half-maximal effect. In short, it runs like this: as §1
A short description of test [9]: Quantitative High-Throughput drug screen in 47 multiple myeloma cell lines against the NCATS MIPE library collection: RPMI8226_ATCC cell viability assay (AID 1919871). Also: nearly all actives have a fitted effect of over 30% in size. Also: potency is read from the fitted curve at half-maximal effect. The gist of the method:
as §1

Test [10] in a line: Quantitative High-Throughput drug screen in 47 multiple myeloma cell lines against the NCATS MIPE library collection: UTMC2_PLB cell viability assay (AID 1919868). Also: nearly all actives have a fitted effect of over 55% in size. The conditions noted are these: CellTiter-Glo ATP luminescence, 48 h; viability (% of DMSO control): at 45.8 µM (top of the series). In short, it runs like this: as §1
In general terms: Cellular ATP, detected with luciferase, serves as a proxy for viable cell number.

On to `C#C[C@]1(O)CC[C@@H]2[C@@H]3CCC4=CC(=O)CC[C@@H]4[C@H]3CC[C@@]21CC`, for which the Potency result in test [1], in test [2], in test [3], in test [4], in test [5] and in test [6] was “inactive” throughout.
Regarding `C#C[C@]1(O)CC[C@@H]2[C@@H]3CCc4cc(O)ccc4[C@H]3CC[C@@]21C`, the Potency in [1] was 14.8 µM (active); in test [2], 4.18 µM (active); in [3], 3.32 µM (active); in test [7] it was 3.32 µM (active); in test [4], 16.6 µM (active); in [5], 14.8 µM (active). Further, the Potency in [8] was 10.5 µM (active).
In the case of `C[C@H](NC(=O)Cc1cc(F)cc(F)c1)C(=O)N[C@H](C(=O)OC(C)(C)C)c1ccccc1`, the Potency entry in test [1], in [2], in [3], in [4], in test [5] and in test [6] was “inactive” throughout.
Take `Oc1cc(-c2nc(-c3ccccc3)[nH]c2-c2ccncc2)ccc1Cl`: the Potency in test [1] was 16.6 µM (active); in test [2], 2.35 µM (active); in test [3], 2.35 µM (active); in test [7] it was 3.72 µM (active); in [4], 5.26 µM (active); in test [5] it was 2.96 µM (active). In addition, the Potency in [9] is 16.6 µM (active); in test [8] it was 14.8 µM (active).
With `Nc1ccn(C2CO[C@H](CO)O2)c(=O)n1` (some centres undefined), the Potency result in test [1], in test [2], in [3], in test [4], in test [5] and in test [9] was “inactive” throughout. Moreover, the Potency entry in test [6] and in [8] was “inactive” each time.
For `COc1cc(C[C@@H](CO)[C@H](CO)Cc2ccc(O)c(OC)c2)ccc1O`, the Potency in [1] was 0.469 µM (active); in [2], 0.209 µM (active); in test [3] it was 0.418 µM (active); in [7], 0.372 µM (active); in test [4], 2.35 µM (active); in test [5], 0.132 µM (active). Further, the Potency entry in test [6] and in [8] was “inactive” in each case.
Regarding `CCCCC(=O)O[C@]1(C(=O)CO)[C@@H](C)C[C@H]2[C@@H]3CCC4=CC(=O)C=C[C@]4(C)[C@@]3(F)[C@@H](O)C[C@@]21C`, the Potency entry in test [1], in test [2], in [3], in [4] and in test [6] was “inactive” each time. Also, the Potency in test [7] is 14.8 µM (active); in [9], 0.0118 µM (active).
For the molecule `Cn1cc(C=CC(=O)c2cccc(F)c2)cc1C=CC(=O)NO`, the Potency in test [1] was 14.8 µM (active); in [2], 2.35 µM (active); in test [3], 5.9 µM (active); in [4], 20.9 µM (active); in test [5], 18.7 µM (active); in test [6] it was 23.5 µM (active). In addition, the Potency in test [8] is 14.8 µM (active). Moreover, the Potency result in test [9] is “inactive”.
For `CC(C=CC=C(C)C=CC1=C(C)CCCC1(C)C)=CC=CC=C(C)C=CC=C(C)C=CC1=C(C)CCCC1(C)C`, the Potency in test [1] is 16.6 µM (active); in test [2] it was 5.26 µM (active); in test [3], 16.6 µM (active); in test [7] it was 23.5 µM (active); in test [5] it was 23.5 µM (active). In test [6], the Potency entry was “inactive”.
`NC[C@H]1O[C@H](O[C@H]2[C@@H](O)[C@@H](O[C@H]3O[C@H](CO)[C@@H](O)[C@H](N)[C@@H]3O)[C@H](N)C[C@@H]2N)[C@H](N)C[C@H]1O`: the Potency result in test [1], in test [2], in test [3], in [7], in test [4] and in [5] was “inactive” in each case. For the same molecule, the Potency result in test [6] was “inactive”.
Regarding `C[C@H]1[C@@H](OC(=O)CCC(=O)O)O[C@@H]2O[C@@]3(C)CC[C@@H]4[C@H](C)CC[C@@H]1[C@@]24OO3`, the Potency in test [1] was 16.6 µM (active); in test [2], 4.69 µM (active); in test [3], 10.5 µM (active); in test [4], 5.26 µM (active); in [5], 5.9 µM (active); in test [8] it was 1.32 µM (active).
As for `CC(C)(N)c1ccc(-c2nc3ccccc3nc2-c2ccccc2)cc1`, the Potency in [1] was 23.5 µM (active); in test [2], 5.9 µM (active); in test [3], 7.43 µM (active); in [7] it was 7.43 µM (active); in [4] it was 10.5 µM (active); in [5], 10.5 µM (active). Further, in test [8], the Potency is 18.7 µM (active).
For `Cc1c2oc3c(C)ccc(C(=O)NC4C(=O)NC(C(C)C)C(=O)N5CCCC5C(=O)N(C)CC(=O)N(C)C(C(C)C)C(=O)OC4C)c3nc-2c(C(=O)NC2C(=O)NC(C(C)C)C(=O)N3CCCC3C(=O)N(C)CC(=O)N(C)C(C(C)C)C(=O)OC2C)c(N)c1=O` (centres undefined) (I: TVP[Sar][NMeV] / II: TVP[Sar][NMeV]; ester I:1-I:C, II:1-II:C; linker I:N-II:N via Actinocin(9to1); configuration not given here), the Potency result in [1], in [2], in [3], in test [7], in [4] and in test [5] was “inactive” in each case. Also, the Potency result in [9] and in test [8] was “inactive” each time.
Regarding `COc1cc(C(=O)NC2CCN(C)CC2)ccc1Nc1ncc2c(n1)N(C1CCCC1)CCC(=O)N2C(C)C`, the Potency in test [1] was 18.7 µM (active); in test [2] it was 4.69 µM (active); in [3], 20.9 µM (active); in [7], 14.8 µM (active); in test [4], 20.9 µM (active); in [5], 18.7 µM (active). Also, in test [8], the Potency was 20.9 µM (active).
In the case of `C[C@H]1COc2c(N3CCN(C)CC3)c(F)cc3c(=O)c(C(=O)O)cn1c23`, the Potency entry in [1], in [2], in test [3], in test [10], in test [4] and in [5] was “inactive” throughout. The Potency entry in test [9] and in test [8] was “inactive” each time.
With `CC[C@H](CC[C@@H](C)[C@H]1CC[C@H]2[C@@H]3CC=C4C[C@@H](O)CC[C@]4(C)[C@@H]3CC[C@]12C)C(C)C`, the Potency result in test [1], in [2], in [3], in test [4], in test [5] and in [9] was “inactive” each time. Moreover, the Potency entry in [6] and in test [8] was “inactive” each time.
Consider `CC(C)Oc1ccc(C(=O)N[C@H](CNC(=O)CN(C)C)Cc2ccc(-c3cn4cccc([C@H](C)O)c4n3)cc2)cc1Cl`, for which the Potency is 20.9 µM (active) in test [1]; 0.105 µM (active) in [2]; 0.148 µM (active) in test [3]; 5.26 µM (active) in [7]; 23.5 µM (active) in test [5]; 1.48 µM (active) in test [6]. Moreover, in test [8], the Potency is 0.132 µM (active).
As to `C[N+]1(C)[C@@H]2C[C@@H](OC(=O)C(O)(c3cccs3)c3cccs3)C[C@H]1[C@@H]1O[C@@H]12`, the Potency result in [1], in test [2], in test [3], in [4], in [5] and in test [9] was “inactive” in each case. Also, the Potency result in test [6] and in test [8] was “inactive” throughout.
On to `C=C(C)[C@@H]1CC[C@]2(C(=O)O)CC[C@]3(C)[C@H](CC[C@@H]4[C@@]5(C)CC[C@H](O)C(C)(C)[C@@H]5CC[C@]43C)[C@@H]12`, for which the Potency result in [1], in test [3], in test [4], in [6] and in [8] was “inactive” throughout. The results for the Potency in test [2], in test [7] and in test [9] were 2.96 µM (active), 7.43 µM (active) and 5.26 µM (active), respectively.
With `Cc1onc(-c2ccccc2)c1C(=O)N[C@@H]1C(=O)N2[C@@H](C(=O)O)C(C)(C)S[C@@H]12`, the Potency entry in [1], in test [2], in [3], in test [5], in test [9] and in test [6] was “inactive” throughout.
